This is one part of the list. Calls of active or inactive are those of the source. How the calls were made is not given here.

In general, viability refers to a read-out of living cells in per cent, often relative to untreated cells.

A short description of the experiment: Assay for Inhibitors of Influenza NS1 Protein Function: Influenza virus replication assay in MDCK cells infected with virus A/PR/8/34. The following applies: MDCK infected influenza A/PR/8/34, virus titer TCID50, at 5 µM; viability: measured here: MDCK cell viability, stronger effect = higher value; virus titer (log TCID50): stronger effect = lower value. From the text:
NIH Chemical Genomics Center [NCGC]
NIH Molecular Libraries Probe Centers Network [MLPCN]
Assay Submitter (PI): Daniel Engel
Influenza is a world-wide public health problem and emerging forms of the virus have the potential to cause a pandemic of equal or greater magnitude to the outbreaks recorded in 1918, 1957 or 1968. Vaccine development is proceeding and there also exist two classes of anti-influenza compounds. However these therapeutic modalities are neither fully effective nor widely enough available to fulfill global needs. In addition their potential usefulness against newly emergent strains is not known. Efforts are needed to develop novel agents against influenza virus, including broad-spectrum agents. Identification of small molecules that inhibit NS1 function either directly or by interfering with specific cellular pathways may be a key to increasing our defense against the virus.
We have miniaturized and optimized a cell based assay in which NS1 from influenza A is expressed in the budding yeast S. cerevisiae. NS1 is a multi-functional protein that counters the host innate immune response and facilitates viral versus cellular gene expression. Expression of NS1 causes a pronounced slow growth phenotype in yeast due to its intrinsic molecular activities. Small molecules that suppress the slow growth phenotype can be identified by a straightforward growth recovery assay using optical density (OD) as the measurement. The same yeast strain not expressing NS1 was used as positive control in the yeast growth recovery assay. The present experiment attempted to confirm the activity of compounds observed in the primary screen.
This assay confirms the activity of compounds from the primary screen by measuring their affect on viral replication.
Protocol details are given in Basu et al. J. Vir. 83(4):1881-1891 2009. […] All media and sera were from Invitrogen. […] Confluent cell monolayers were infected at a multiplicity of infection (MOI) of 0.1 for 48 h in the presence or absence of 5uM compound. Compounds were added at the beginning of infection and were present throughout the infection. After 48 h virus titers were determined by standard TCID50 analysis.
`O=c1cc(O)nc(SCc2ccccc2Cl)[nH]1`: the viability was 104% and the virus titer (log TCID50) was 7.66 log10 TCID50 (inactive).

With `CCCc1cc(=O)[nH]c(SCC(=O)c2cc(C)n(CCC)c2C)n1`, the virus titer (log TCID50) was 7.5 log10 TCID50 (active) and the viability was 95.4%.

With `Cc1ccc(Cn2c(C)nc3c(c2=O)c2nc4ccccc4nc2n3Cc2ccco2)cc1`, the viability came out at 101% and the virus titer (log TCID50) was 7.5 log10 TCID50 (active).

As for `O=C1c2cccc(OCC(=O)N3N=C(c4cccs4)CC3c3ccc(F)cc3)c2CCN1Cc1ccccc1` (stereo not given), the viability was 91% and the virus titer (log TCID50) was 8.5 log10 TCID50 (inactive).

In the case of `Cc1cc(C)c2cc(CN(Cc3nnnn3Cc3ccc(F)cc3)C3CCCC3)c(=O)[nH]c2c1`, the viability was 103% and the virus titer (log TCID50) is 8.5 log10 TCID50 (inactive).

(Values after PubChem BioAssay AID504647 (National Center for Advancing Translational Sciences (NCATS), 2011).)
